The record followed here is ChEMBL document CHEMBL3433997, “St. Jude Leishmania screening dataset” (2016).

The inhibition is the relative decrease from the control value, in per cent.

Holding throughout (format): functional
Experiment [1] addresses Solute carrier family 2, facilitated glucose transporter member 1 (Homo sapiens) (UniProt P11166). As to the kind of experiment: ST_JUDE_LEISH: Cytotoxicity at 2uM final concentration against transgenic Leishmania Mexicana promastigotes LmGLUT1 that are glucose transport deficient and complemented with the human glucose transporter GLUT1. Activity is measured by DNA content using SYBR green in vitro.

Experiment [2] deals with Hexose transporter 1 (Plasmodium falciparum) (UniProt O97467). As to the kind of experiment: ST_JUDE_LEISH: Cytotoxicity at 2uM final concentration against transgenic Leishmania Mexicana promastigotes LmPfHT that are glucose transport deficient and complemented with the Plasmodium falciparum hexose transporter. Activity is measured by DNA content using SYBR green in vitro.

Experiment [3] concerns the target Glucose transporter (Leishmania mexicana) (UniProt O61059). Nature of the experiment: ST_JUDE_LEISH: Cytotoxicity at 2uM final concentration against transgenic Leishmania Mexicana promastigotes LmGT2 that are glucose transport deficient and complemented with the L. Mexicana glucose transporter 2. Activity is measured by DNA content using SYBR green in vitro.

“And” between values parts separate entries of the source, which are not always exact repeats. Equal entries are not always repeated.

Chain of Solute carrier family 2, facilitated glucose transporter member 1 (Homo sapiens) (P11166 whole entry): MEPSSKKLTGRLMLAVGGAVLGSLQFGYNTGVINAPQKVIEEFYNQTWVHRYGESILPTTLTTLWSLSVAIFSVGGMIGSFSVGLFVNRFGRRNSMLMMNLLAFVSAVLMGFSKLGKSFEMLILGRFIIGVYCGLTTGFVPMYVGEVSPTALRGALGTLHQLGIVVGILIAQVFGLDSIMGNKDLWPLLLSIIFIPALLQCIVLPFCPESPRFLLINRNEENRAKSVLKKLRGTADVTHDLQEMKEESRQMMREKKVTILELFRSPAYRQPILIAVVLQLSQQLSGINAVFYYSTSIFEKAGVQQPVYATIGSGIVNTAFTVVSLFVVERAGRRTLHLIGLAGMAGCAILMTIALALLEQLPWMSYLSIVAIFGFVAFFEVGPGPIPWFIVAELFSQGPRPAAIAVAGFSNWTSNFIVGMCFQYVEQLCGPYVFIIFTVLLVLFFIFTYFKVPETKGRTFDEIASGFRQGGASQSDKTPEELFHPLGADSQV

For the molecule `Cc1c(C)c2c(c(C)c1O)CC[C@@](C)(C(=O)NC1CCC(CN3CCC(c4c[nH]c5ccccc45)CC3)CC1)O2` (stereo partly drawn), the inhibition in experiment [1] is 6.35%; in experiment [2], 5.08%; in experiment [3] it was 3.01%.
On the same counts, the results for `CCCCCCc1cc(O)c2c3c(c(=O)oc2c1)CCN(C)C3` are 7.26%, 4.97% and 6.76%.
In the case of `O=C(Nc1ccccc1OC(F)(F)F)NC1CCC(CN2CCC(c3c[nH]c4ccccc34)CC2)CC1` (stereo not drawn), the inhibition in experiment [1] was 2.64% and 17.3%; in experiment [2], 3.83% and 26.1%; in experiment [3], 0.62% and 10.3%.
For the molecule `O=C(/C=C/c1ccc(Cl)c(Cl)c1)N1CCC2CC(N3CCC(c4c[nH]c5ccccc45)CC3)CCC2C1` (stereo not drawn), the inhibition in experiment [1] is 3.41%; in experiment [2], -0.87%; in experiment [3], 0.24%.
The like results for `CCCCCCCN1C2CCC1CC(CCOc1ccnc3ccc(OC)cc13)C2` (stereo not drawn) were, in that order, 11.4%, 8.68% and 11%.
As to `CC(Cc1ccc(C(C)(C)C)cc1)NCC(O)c1ccccc1` (stereo not drawn), the inhibition in experiment [1] is 2.91%; in experiment [2], -0.46%; in experiment [3], 0.43%.
On the same counts, the results for `COc1ccccc1CNCC(O)c1cc(C(F)(F)F)ccc1C(F)(F)F` (stereo not drawn) are 0.84%, 0.58% and 1.6%.
The like results for `O=C(Nc1cc(C(F)(F)F)cc(C(F)(F)F)c1)c1cc(Cl)ccc1O` were, in that order, 7.09%, 7.96% and 8.03%.
On the same counts, the results for `OC1(CNCc2ccccc2)CCN(CCc2c[nH]c3ccc(F)cc23)CC1` are 4.9%, 8.31% and 5.83%.
On to `CC[C@H]1CN2CC[C@H]1C[C@H]2[C@H](O)c1cc(N2CCC3CCCCC3C2)nc2ccc(OC)cc12` (stereo partly drawn), for which the inhibition in experiment [1] was 3.3%; in experiment [2] it was 4.42%; in experiment [3], 3.38%.
The like results for `CC(=O)Nc1ccc(OCCN(CC(C)(C)C)c2ccc(C#N)c(C(F)(F)F)c2)c(Cl)c1` were, in that order, 4.2%, 5.82% and 3.22%.
On the same counts, the results for `COc1cc(C=CC(=O)NC2CCC(CN3CCC(c4c[nH]c5ccccc45)CC3)CC2)cc(OC)c1` (stereo not drawn) are -1.01%, -2.18% and -3.65%.
In the case of `CC(C)CNCc1ccc(-c2cccc(CN(C(=O)CCC3CCCC3)C3CCN(Cc4ccccc4)CC3)c2)cc1`, the values for the inhibition in experiment [1], in experiment [2] and in experiment [3] were 16.4%, 12.3% and 10.7%, respectively.
With `CN1CC=C(c2c[nH]c3ccc(Oc4ccccc4)cc23)CC1`, the values for the inhibition in experiment [1], in experiment [2] and in experiment [3] were 0.93%, 6.03% and 3.03%, respectively.
As to `CC(C)C[C@H](Nc1ccc(C#N)c2ccccc12)C(=O)N[C@@H]1CCCc2ccccc21`, the inhibition in experiment [1] stood at 3.96%; in experiment [2], 1.88%; in experiment [3] it was 1.15%.
On the same counts, the results for `CC(C)n1ncc2c(C(=O)Nc3ccc(C#N)c(Cl)c3)cc(C3CC3)nc21` are 2.24%, 1.01% and 3.4%.
The like results for `CC(Cc1ccc(NC(=O)[C@@H](C)NCCc2cccc(Cl)c2)cc1)NCCc1cccc(Cl)c1` (stereo partly drawn) were, in that order, 0.67%, 2.55% and 2.1%.
On the same counts, the results for `Cc1cc(CN2CCN(CCOC(c3ccccc3)c3ccccc3)CC2)ccc1O` are 16%, 13.2% and 13.6%.
With `CC[C@@]1(O)C(=O)OCc2c1cc1n(c2=O)Cc2c-1nc1cc3c(cc1c2CN1CCOCC1)OCO3`, the inhibition was found to be 51.3% in experiment [1], 76.7% in experiment [2] and 71.6% in experiment [3].
The like results for `CN(c1cc(NC(=O)c2cccs2)ccn1)C1CCN(Cc2cccc(C#N)c2)CC1` were, in that order, 8.2%, 9.92% and 8.95%.
The like results for `S=C(NCCc1ccc(Cl)cc1)N1CCC(CN2CCC(c3c[nH]c4ccccc34)CC2)CC1` were, in that order, 3.04%, 1.73% and 1.67%.
The like results for `CCCCCCCc1cc(=O)c2ccccc2[nH]1` were, in that order, 12.7%, 3.61% and 1.21%.
On to `Cn1nc(-c2ccc(S(=O)(=O)NC3CCC(CN4CCC(c5c[nH]c6ccccc56)CC4)CC3)s2)cc1C(F)(F)F` (stereo not drawn), for which the inhibition in experiment [1] was 5.26% and 1.76%; in experiment [2] it was 4.54% and 4.39%; in experiment [3] it was 1.24% and 0.16%.
In the case of `CC(Cc1ccc(CSC(C)C)cc1)NCC(O)c1cccc(Cl)c1` (stereo not drawn), the inhibition in experiment [1] amounted to 3.54%; in experiment [2], 3.54%; in experiment [3], 3.37%.
As for `Cc1cc(C)c(CC(C)NCC(O)c2cccc(C(F)(F)F)c2)c(C)c1` (stereo not drawn), the inhibition in experiment [1] was 2.03%; in experiment [2], -0.06%; in experiment [3], -1.18%.
Consider `C=C[C@H]1CN2CC[C@H]1C[C@H]2[C@H](OS(=O)(=O)O)c1ccnc2ccccc12`, for which the inhibition in experiment [1] came to 9.31%; in experiment [2], 8.07%; in experiment [3], 9.07%.
On the same counts, the results for `CC[C@H]1CN2CC[C@@H]1C[C@H]2[C@H](O)c1cc(-c2ccc(F)cc2)nc2ccc(O)cc12` are -0.76%, 0.53% and -0.19%.
For the molecule `O=C(C=Cc1ccc(-c2ccccc2)cc1)NC1CCC(CN2CCC(c3c[nH]c4ccccc34)CC2)CC1` (stereo not drawn), the inhibition in experiment [1] is 6.41% and 5.7%; in experiment [2], 7.57% and 7.18%; in experiment [3] it was 6.53% and 3.78%.
Take `COc1cc(/C=C/C(=O)NC2CCC(CN3CCC(c4c[nH]c5ccccc45)CC3)CC2)ccc1O` (stereo not drawn): the inhibition in experiment [1] is 0.32% and 3.25%; in experiment [2], 1.97% and 2.79%; in experiment [3], 1.02% and 1.53%.
On to `CN1CC(c2ccc(Cl)c(Cl)c2)OC1=N` (stereo not drawn), for which the inhibition was -0.53% in experiment [1], 0.23% in experiment [2] and -0.89% in experiment [3].
The like results for `CC(C)CNCc1ccc(-c2cccc(CN(C(=O)NC3CCCCC3)C3CCN(Cc4ccccc4)CC3)c2)cc1` were, in that order, 0.87%, -0.07% and 3.1%.
On the same counts, the results for `O=C(CCCCCc1ccccc1)NC1CCC(CN2CCC(c3c[nH]c4ccccc34)CC2)CC1` (stereo not drawn) are 0.89%, -3.78% and -1.29%.
`C=Cc1cc(OC)c2c(c1)c(=O)oc1c2cc(OC)c2c(O)ccc([C@H]3O[C@H]([C@H](C)O)[C@H](O)[C@H]3O)c21`: the inhibition is 12.1% in experiment [1], 32.6% in experiment [2] and 8.58% in experiment [3].
Turning to `O=C(/C=C/c1cccc2ccccc12)NC1CCC(CN2CCC(c3c[nH]c4ccccc34)CC2)CC1` (stereo not drawn), the inhibition in experiment [1] was 1.25% and 2.48%; in experiment [2], 0.21% and 2.66%; in experiment [3] it was -2.33% and 1.25%.
As to `Cc1[nH]c2ccc([N+](=O)[O-])cc2c1C1=CCN(C)CC1`, the figures for the inhibition in experiment [1], in experiment [2] and in experiment [3] were 1.47%, 1.63% and 2.86%, respectively.
The like results for `CC(=O)C1(c2ccccc2)CCN(CCC2(c3ccc(Cl)c(Cl)c3)CN(C(=O)Nc3cc(F)cc(F)c3)CCO2)CC1` (stereo not drawn) were, in that order, 2.31%, 2.4% and -0.62%.
